According to PubChem BioAssay (NCATS):
Records with an inconclusive call do not appear. Where a call stands in place of a potency, no number is given. Activity calls are given as the source filed them. Calls come from the whole dose curve; as a rule, active = well fitted curve in the direction sought with a large enough effect; inconclusive = small, poorly fitted or top-dose-only effect, or another doubt; inactive = no such curve, though single readings can be large; an effect the other way counts as inactive or inconclusive.

How the values were obtained:
[1] = molecular target: Tyrosine-protein kinase Yes (Homo sapiens) (UniProt P07947); assay: qHTS for small molecule inhibitors of Yes1 kinase: Primary Screen (AID 686947); note: nearly all actives have a fitted effect of over 60% in size; note: potency is the fitted concentration of half-maximal effect
Summary of the method: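 Yes1 (4 nM) preincubated 20 min with compound, then 60 min room-temperature reaction with 0.1 mM ATP and 0.3 mg/mL poly(E4Y) in pH 7.5 Tris, 10 mM MgCl2. ADP measured by ADP-Glo luminescence, normalised to enzyme/no-enzyme controls.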

[2] = qHTS for small molecule inhibitors of Yes1 kinase: Counter Assay (AID 686950);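 note: no kinase present so only ADP-Glo detection of a fixed ADP amount is tested; luminescence from ADP-Glo reporting ADP in a fixed ATP and ADP mixture; series mostly up to about 77 µM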
Summary of the method: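 Enzyme-free ADP-Glo interference check: compounds were preincubated 20 min in buffer, then an ATP/ADP mix (0.08 mM ATP, 0.02 mM ADP final) was added for 60 min at room temperature before two-step ADP-Glo luminescence detection.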

Chain of Tyrosine-protein kinase Yes (Homo sapiens) (P07947 whole entry, looked up): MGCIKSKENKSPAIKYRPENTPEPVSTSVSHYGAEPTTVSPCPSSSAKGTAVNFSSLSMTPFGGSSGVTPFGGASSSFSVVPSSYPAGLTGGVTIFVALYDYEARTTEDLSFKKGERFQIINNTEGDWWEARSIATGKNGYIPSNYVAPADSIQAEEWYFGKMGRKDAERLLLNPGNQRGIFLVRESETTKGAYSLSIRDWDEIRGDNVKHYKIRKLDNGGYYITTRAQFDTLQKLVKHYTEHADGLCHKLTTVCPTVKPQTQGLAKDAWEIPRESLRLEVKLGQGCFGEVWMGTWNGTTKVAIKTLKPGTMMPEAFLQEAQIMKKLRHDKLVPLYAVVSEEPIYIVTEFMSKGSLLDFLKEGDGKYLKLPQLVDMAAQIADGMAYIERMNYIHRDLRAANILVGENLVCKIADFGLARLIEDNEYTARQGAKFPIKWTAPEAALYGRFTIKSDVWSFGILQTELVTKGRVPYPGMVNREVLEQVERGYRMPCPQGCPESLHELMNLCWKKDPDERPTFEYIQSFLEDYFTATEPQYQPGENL

Row | Compound | Potency [1] | outcome [2]
1 | COc1ccccc1-c1cc(C=C2C(=O)Nc3ncc(Br)cc32)cc(Br)c1O | 733 nM (active) | inactive
2 | CC(C)c1ccc(-c2cc(-c3cn[nH]c3-c3ccccn3)ccn2)cc1 | 23200 nM (active) | inactive
3 | CS(=O)(=O)CCN(CC#N)Cc1ccc(-c2ccc3ncnc(Nc4ccc(OCc5cccc(F)c5)c(Cl)c4)c3c2)o1 | inactive | inactive
4 | COC(=O)Nc1nc2ccc(Oc3ccc(NC(=O)Nc4cccc(Cl)c4)cc3)cc2[nH]1 | inactive | inactive
5 | Oc1cccc(-c2nc(-c3ccccc3)[nH]c2-c2ccncc2)c1 | 923 nM (active) | inactive
6 | CC(C)COC(=O)c1ccc2[nH]c(O)c(C=Nc3ccc(S(N)(=O)=O)cc3)c2c1 | 9230 nM (active) | inactive
7 | CC1=C(C(=O)Nc2ccc3n[nH]c(C)c3c2)C(c2ccc(C(F)(F)F)cc2)CC(=O)N1 (stereo not given) | 6540 nM (active) | inactive
8 | CNC(=O)c1cncc(C=Cc2c(C)cccc2C)c1 | 463 nM (active) | inactive
9 | CC(Oc1cc(-n2cnc3ccc(OCC4CCN(C)CC4)cc32)sc1C(N)=O)c1ccccc1Cl (stereo not given) | 1640 nM (active) | inactive
10 | CC(C)(CO)CNC(=O)c1ccc2[nH]c(O)c(N=Nc3ccc(S(N)(=O)=O)cc3)c2c1 | 2320 nM (active) | inactive
11 | CN1CCC(n2cnc(-c3ccc(F)cc3)c2-c2ccnc(NCCO)n2)CC1 | inactive | inactive
12 | NC(=O)c1ccc(Oc2nccc(-c3c(-c4ccc(F)cc4)ncn3C3CCNCC3)n2)cc1 | 11600 nM (active) | inactive
13 | COc1ccc2cc(-c3c(-c4ccncc4)nc(-c4ccc(S(C)(=O)=O)cc4C)n3C)ccc2c1 | 1840 nM (active) | inactive
14 | CS(=O)(=O)CCNCc1ccc(-c2ccc3ncnc(Nc4ccc(OCc5ccccc5)c(Cl)c4)c3c2)o1 | 923 nM (active) | inactive
15 | Nc1ncc(-c2cccc(S(N)(=O)=O)c2)c2scc(-c3ccc(F)c(Cl)c3)c12 | 368 nM (active) | inactive
